BJeLR lethal – kills HRASV12-expressing BJeLR cells. BJeLR (HRASV12) viability, CellTiter-Glo ATP luminescence, 48 h. inhibition, % (concentration not given with the values). hit rate 0.17% among 300,000; in the data active = inhibition above about 50%; inconclusive = no clear call, values can overlap the other calls
BoNT-F LC inh – inhibitors of Botulinum neurotoxin F light chain protease; Multiplex microsphere protease cleavage assay, flow cytometry; inhibition, % at 10 µM; hit rate 0.22% among 360,000; in the data active = inhibition above about 35%, passing the limit was not always enough; inconclusive = no clear call, values can overlap the other calls; also: plate controls were buffer without enzyme for full effect and enzyme alone for no effect
Bead autofluor – counter-screen for toxin protease inhibitors: compound fluorescence. compound autofluorescence counterscreen, microsphere flow cytometry; active compounds read high. fluorescence intensity (no concentration beside the values). hit rate 3.1% among 360,000; in the data active = fluorescence intensity above about 16000; inconclusive = no clear call, values can overlap the other calls
Anthrax LF prot – inhibitors of Bacillus anthracis lethal factor protease. P15917. multiplex microsphere protease cleavage assay, LF. inhibition, % at 10 µM. hit rate 0.12% among 360,000; also: plate controls were buffer without enzyme for full effect and enzyme alone for no effect
BoNT A protease – inhibitors of Botulinum neurotoxin A light chain protease | multiplex microsphere protease substrate cleavage, flow cytometry | hit rate 0.17% among 360,000 | AID 588499 | inhibition, % at 10 µM; also: plate controls were buffer without enzyme for full effect and enzyme alone for no effect
Active calls of the source: *; u = inconclusive; x = no result given. Rows were chosen to be rich in hits. Some 3.5% of all compounds tested hit in one or more screens of this group. Rule as the data show it, unless noted: active = inhibition above about 30%; inconclusive = no clear call, values can overlap the other calls; inactive = below that.

SMILES	BJeLR lethal	BoNT-F LC inh	Bead autofluor	Anthrax LF prot	BoNT A protease
Cc1ccc(NC(=O)c2cccc3cccnc23)cc1	0.7	-10.4	6054	-4.7	-2.1
CN(CC(=O)Nc1ccc(F)cc1)C(=O)CCc1ccccc1	-5.2	0.1	4381	-3.8	-0.9
COc1cc(/C=N/N2CCN(Cc3ccc(Cl)cc3)CC2)cc(Br)c1O	15.2	36.4*	4715	-2.0	-3.8
C[C@@H]1CN([C@@H](C)CO)C(=O)c2ccccc2-c2ccccc2CO[C@@H]1CN(C)S(=O)(=O)c1ccc(C(F)(F)F)cc1	x	0.9	3899	3.0	-0.4
C=CCNc1nc(Nc2ccc(OC)c(OC)c2)c2sc(-c3ccccc3)cc2n1	x	-49.6	3078	-30.0	1.0
COc1ccc(-c2oc(NC(=O)CSc3ncn[nH]3)c(C#N)c2-c2ccc(OC)cc2)cc1	-10.2	-4.1	22915*	-7.9	-2.0
c1ccc2sc(NC3=NCN(Cc4ccc5c(c4)OCO5)CN3)nc2c1	4.4	-4.9	10438	-8.0	-0.9
O=C(CSc1ncnc2nc[nH]c12)N1CCN(c2ccc(Cl)cc2)CC1	3.6	2.7	16576*	-4.0	-0.1
Cn1c(-c2ccc3c(c2)OCO3)cnc1NCc1ccccc1	5.9	4.8	22213*	-7.9	2.2
Cn1c(=O)n(CC(=O)N2CCC3(CC2)OCCO3)c(=O)c2ccccc21	-0.1	3.2	2120	0.8	0.5
CSCCC1NC2(C(=O)Nc3c(C)cc(Cl)cc32)[C@@H]2C(=O)N(C3CCCC3)C(=O)[C@H]12 (stereo partly specified)	2.1	-4.6	23955*	-6.0	u
CCn1c(=O)cc(OCC(=O)Nc2ccc(OC)c(OC)c2)c2ccccc21	-3.7	-2.2	2067	0.4	-0.3
O=P(Cc1ccccc1O)(c1ccccc1)c1ccccc1	9.7	-17.4	2537	1.2	-1.7
CCOc1ccccc1-n1c(N)c(C(N)=O)sc1=S	-1.4	2.1	16402*	2.0	0.5
O=C(O)C1CCN(S(=O)(=O)c2ccc(N3CCC(O)CC3)c([N+](=O)[O-])c2)CC1	8.0	1.4	5702	-2.1	1.3
Cc1ccc(NC(=O)CSc2nsc(SCC(=O)Nc3ccc(C)cc3C)c2C#N)c(C)c1	0.0	-1.6	2857	-2.6	-0.6
Cc1cc(N2CCOCC2)nc2ccc(NC(=O)CCC(=O)N3CCCCC3)cc12	-5.0	-1.9	23643*	-2.9	-1.4
CC(C)CC(C(=O)NC(=O)NCc1ccccc1)N1C(=O)c2ccccc2C1=O (stereo unspecified)	-3.4	3.9	2098	-4.7	-0.3
CCOC(=O)N1CCN(C/C(C)=C/c2ccccc2)CC1	x	11.9	20298*	-2.1	u
CCCNC(=O)CN1C(=O)NC(CC)(c2ccc(F)cc2)C1=O (stereo unspecified)	1.4	3.7	5840	-2.2	-0.4
O=C(Nc1cccc([N+](=O)[O-])c1)c1ccc2nc(N3C(=O)CCC3=O)sc2c1	3.3	-8.0	21930*	-0.5	u
COc1ccc(Cl)cc1C(=O)O/N=C(\N)c1ccccn1	-2.6	u	3904	32.6*	-1.9
O=C(OCC#CCSc1nnc(-c2cccc3ccccc23)o1)c1ccco1	-0.9	-3.5	20284*	-2.0	u
CC(C)CCNC(=O)C1CC(c2ccccc2C(F)(F)F)=NO1 (stereo unspecified)	-2.9	-1.1	3388	0.9	-0.5
C[C@H]1CN([C@@H](C)CO)C(=O)c2cccc(NC(=O)C3CC3)c2O[C@H]1CN(C)S(=O)(=O)c1ccccc1	x	-3.2	3624	-2.9	-0.2
SMILES	BJeLR lethal	BoNT-F LC inh	Bead autofluor	Anthrax LF prot	BoNT A protease
O=C(CCCN1C(=O)CCC1=O)Nc1ccc(Br)cc1F	1.1	0.0	23503*	-0.1	0.4
CCOC(=O)c1[nH]c2ccc(OC)cc2c1N=CN(C)C	-0.5	8.8	3773	-4.0	0.4
O=C1/C(=C/c2cccc([N+](=O)[O-])c2)CSc2ccc(Cl)cc21	-2.9	u	3778	29.7*	u
COc1cc2cnc(-c3ccccc3)c(C(=O)c3ccc(OCc4ccccc4)cc3)c2cc1OC	x	3.9	2895	2.8	-0.1
Cc1ccc(S(=O)(=O)Nc2ccc3nc(N)sc3c2)cc1	6.2	4.9	19122*	-2.7	u
COc1ccc(CC(=O)OCC(=O)NC(=O)NC(C)C)cc1	-6.4	-5.2	23854*	-2.7	-1.7
CCOc1ccc(NC(=O)CSc2nnc(-c3ccccn3)n2N)cc1	-1.9	-1.1	16005	-4.1	0.8
O=C(NCCNC(=O)c1cc(OCC(F)(F)F)ccc1OCC(F)(F)F)Nc1cccc(C(F)(F)F)c1	8.7	-7.6	24354*	0.4	u
CCCN1CCC(C(=O)NC(c2ccc(Cl)cc2)c2ccsc2)CC1 (stereo unspecified)	x	-8.1	3968	-1.6	-0.3
Cc1c(NC(=S)NC(=O)Cc2ccccc2)cccc1C(=O)O	2.5	-1.3	21800*	-2.7	u
c1ccc(Cc2nnc3sc(-c4ccncc4)nn23)cc1	7.4	-0.4	23785*	-1.1	-0.8
COc1ccc(Cn2nnnc2C(c2cc3cccc(C)c3[nH]c2=O)N2CCN(C)CC2)cc1 (stereo unspecified)	10.4	-5.7	3345	-8.0	-0.6
CC(C)(C)NC(=O)C1CCN(C(=O)c2ccc(Br)cc2)CC1	3.9	6.6	19805*	2.8	u
O=C(Nc1nnc(-c2ccncc2)s1)C1CCCO1 (stereo unspecified)	2.3	-2.9	16579*	-4.6	-1.4
CCN1CCN(c2ccc(NC(=O)CC3OC(=O)c4ccccc43)cc2C)CC1 (stereo unspecified)	x	-11.3	3092	-3.2	0.0
O=C(CN1C(=O)C2CCCN2c2ncc(Cl)cc21)NCc1ccc2c(c1)OCO2 (stereo unspecified)	x	-3.6	3689	0.2	0.4
O=C(CC1C(=O)NCCN1C(=O)Nc1ccccc1)Nc1ccc2c(c1)OCCO2 (stereo unspecified)	-0.9	-5.2	16409*	-3.1	-0.5
CC1CN(CCCOc2ccccc2[N+](=O)[O-])CC(C)O1 (stereo unspecified)	3.3	5.1	23581*	1.0	0.5
COc1ccc(-c2cc(C(=O)NCc3cccnc3)no2)cc1OC	4.0	6.7	7942	2.7	0.2
CSc1ccc(S(=O)(=O)NCc2ccccc2)cc1	1.6	1.7	22207*	0.2	0.8
CC(C)(C)NC(=O)CN(C(=O)CS(=O)CC(=O)Nc1ccc(F)cc1)c1ccc(Cl)cc1 (stereo unspecified)	6.0	1.6	20135*	0.5	u
COc1nn(CC(=O)N2N=C(C)CC2(O)C(F)(F)F)cc1[N+](=O)[O-] (stereo unspecified)	-15.4	-4.0	24478*	-3.0	-2.5
CC(NS(=O)(=O)c1ccccc1)C(N)=O (stereo unspecified)	-6.3	-3.4	17096*	-7.1	-2.1
Cc1cccc(NC(=O)CSc2nnc(-c3ccc(S(=O)(=O)N4CCOCC4)cc3)n2C)c1	3.7	-2.2	16637*	-5.7	-0.3
CCOc1ccccc1N1CC(C(=O)NCCc2ccc(S(N)(=O)=O)cc2)CC1=O (stereo unspecified)	-13.3	-2.3	20308*	-2.0	0.9
